PubChem BioAssay AID2283186 (EPA ToxCast)
Calls of active or inactive are those of the source. Rule for the calls: active = hit-call score of the fitted dose curve at least 0.9, where 1 is the maximum; inactive = score below 0.9.

Each molecule was assayed against human p21 Activated Kinase 2 (PAK2), PAK2 (gene 5062) (UniProt Q13177) (assay: NVS_ENZ_hPAK2: NovaScreen (NVS) Enzymatic Assay for human p21 Activated Kinase 2 (PAK2)).
Sequence of human p21 Activated Kinase 2 (PAK2), PAK2 (gene 5062) (Q13177 whole entry, looked up): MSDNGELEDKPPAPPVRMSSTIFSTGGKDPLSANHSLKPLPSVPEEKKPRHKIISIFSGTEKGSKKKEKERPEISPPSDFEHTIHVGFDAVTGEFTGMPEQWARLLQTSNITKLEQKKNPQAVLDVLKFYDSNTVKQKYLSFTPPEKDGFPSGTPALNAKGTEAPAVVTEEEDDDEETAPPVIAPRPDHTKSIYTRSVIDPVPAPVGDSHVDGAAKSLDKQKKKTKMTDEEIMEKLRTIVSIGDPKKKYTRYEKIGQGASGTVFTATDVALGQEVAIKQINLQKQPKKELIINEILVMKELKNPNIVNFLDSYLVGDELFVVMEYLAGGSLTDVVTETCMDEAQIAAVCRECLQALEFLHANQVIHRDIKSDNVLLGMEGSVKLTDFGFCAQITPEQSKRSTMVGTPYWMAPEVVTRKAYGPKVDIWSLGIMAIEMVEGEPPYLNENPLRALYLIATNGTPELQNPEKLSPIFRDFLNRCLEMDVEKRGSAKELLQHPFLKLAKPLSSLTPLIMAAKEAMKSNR
Procedure: NVS_ENZ_hPAK2 is a biochemical, single-readout assay that uses extracted gene-proteins in a cell-free assay. Measurements were taken 1 hour after chemical dosing in a 384-well plate.NVS_ENZ_hPAK2 is one of one assay component(s) measured or calculated from the NVS_ENZ_hPAK2 assay. It is designed to make measurements of enzyme activity, a form of enzyme reporter, as detected with fluorescence intensity signals by Fluorescence and electrophoretic mobility shift technology.Data from the assay component NVS_ENZ_hPAK2 was analyzed into 1 assay endpoint. This assay endpoint, NVS_ENZ_hPAK2, was analyzed in the positive analysis fitting direction relative to DMSO as the negative control and baseline of activity. Using a type of enzyme reporter, loss-of-signal activity can be used to understand changes in the enzymatic activity as they relate to the gene PAK2. Furthermore, this assay endpoint can be referred to as a primary readout, because this assay has produced multiple assay endpoints where this one serves a enzymatic activity function. To generalize the intended target to other relatable targets, this assay endpoint is annotated to the kinase intended target family, where the subfamily is serine/threonine kinase. […]
`COCCO` was tested, and the outcome was “inactive”. `CC(C)(c1ccc(O)cc1)c1ccc(O)cc1` was tested, and the outcome was “inactive”.
